Our source for the outcome values is PubChem BioAssay AID743144 (Broad Institute, 2013).

Entries with a potency or affinity are not part of this list. Results filed as inconclusive are left out. Calls of active or inactive are those of the source. How the calls were made is not given here.

The nature of the test: COV362 cell viability loss – plate reader, dry powder, SA12, cytotoxicity control for PAX8 inhibitor project, dose response (AID 743144). Particulars: COV362 ovarian cancer cells; series mostly up to 35 µM.
Take `N#C[C@@H]1[C@H](c2ccc(-c3ccccc3F)cc2)[C@@H](CO)N1C(=O)Cc1ccccc1`: the compound was classed as inactive.

With `O=C1/C(=C/c2ccccc2)SC(=S)N1CC(=O)N1CCCCC1c1cccnc1` (configuration not stated), the result was inactive. As for `COCC(=O)N1[C@H](CO)[C@H](c2ccc(-c3cccnc3)cc2)[C@@H]1C#N`, the compound was called inactive. With `C[C@H](CO)N1C[C@H](C)[C@@H](CN(C)Cc2ccc(C(F)(F)F)cc2)Oc2ccc(NS(=O)(=O)c3ccc(Cl)cc3)cc2CC1=O`, the compound was classed as inactive. As to `COc1cccc(C#Cc2ccc([C@@H]3[C@@H](C#N)N(C(=O)C4CCCCC4)[C@@H]3CO)cc2)c1`, the result was inactive.

Take `O=C1/C(=C/c2cccc(Br)c2)SC(=S)N1CCC(=O)N(CCO)c1ccccc1`: the call was inactive. As for `N#C[C@@H]1[C@@H](c2ccc(C3=CCCCC3)cc2)[C@@H](CO)N1C(=O)NC1CCCCC1`, the compound was called inactive. The entry for `COc1ccc(S(=O)(=O)Nc2ccc3c(c2)CC(=O)N([C@@H](C)CO)C[C@@H](C)[C@@H](CN(C)Cc2ccc(-c4ccccc4)cc2)O3)cc1` is “inactive”; for `COc1ccccc1C#Cc1ccc([C@H]2[C@@H](CO)N(C(=O)C3CCCC3)[C@H]2C#N)cc1` it is “inactive”; for `C[C@H]1CN([C@@H](C)CO)C(=O)Cc2cc(NC(=O)NC3CCCCC3)ccc2O[C@@H]1CN(C)Cc1ccc(-c2ccccc2)cc1` it is “inactive”. With `C[C@H]1CN([C@@H](C)CO)C(=O)CCCn2nncc2CO[C@@H]1CN(C)C(=O)Nc1ccc(-c2cccs2)cc1`, the call was inactive. On to `CC(C)c1cc(C(=O)OCC(=O)N2CCN(C(=O)c3ccco3)CC2)c(O)c(C(C)C)c1`, for which the result was inactive.
